Activity calls are given as the source filed them. The calls were made as follows: active = hit-call score of the fitted dose curve at least 0.9, where 1 is the maximum; inactive = score below 0.9.
What was measured:
[1] = ATG_E_Box_CIS: Attagene CIS-FACTORIAL HepG2 Assay for human Enhancer Box (E-box) (AID 2282936); conditions: HepG2 E-box cis-reporter transcription, actives raise or lower the signal
In short: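 Transiently transfected HepG2, endogenous TF-driven reporters, 24 h dosing. Readout: RT-PCR plus capillary electrophoresis of fluorescent reporter fragments. Gain or loss of signal fitted bidirectionally against DMSO baseline.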

[2] = ATG_M_61_CIS: Attagene CIS-FACTORIAL HepG2 Assay for M61 Transcription Factor (Internal Marker) (AID 2282937); conditions: HepG2 Attagene CIS-FACTORIAL M61 internal marker reporter; actives raise or lower the signal
In short: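 Multiplexed reporter mRNA assay, HepG2 human hepatoma cells, 24 h treatment. Signal: FAM-labelled, HpaI-digested RT-PCR fragments by CE. Fit: bidirectional, baseline DMSO.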

[3] = ATG_EGR_CIS: Attagene CIS-FACTORIAL HepG2 Assay for human Early Growth Response 1 (EGR1) (AID 2282938); conditions: HepG2 Attagene CIS-FACTORIAL EGR reporter mRNA; actives raise or lower the signal
In short: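 Multiplexed cis-reporter system in human hepatoma HepG2 cells, transiently transfected. Cells are dosed for 24 h; reporter transcripts are amplified, fluorescently tagged and sized by capillary electrophoresis, with DMSO as negative control.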

[4] = ATG_M_19_CIS: Attagene CIS-FACTORIAL HepG2 Assay for M19 Transcription Factor (Internal Marker) (AID 2282939); conditions: HepG2 Attagene CIS-FACTORIAL M19 internal marker reporter; actives raise or lower the signal
In short: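 Following a 24 h exposure, RNA from transfected HepG2 cells was reverse-transcribed, PCR-amplified with reporter-specific primers, end-labelled with 6-FAM and HpaI-digested before capillary separation. Values represent gain or loss versus DMSO.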

[5] = ATG_Ets_CIS: Attagene CIS-FACTORIAL HepG2 Assay for human Erythroblast Transformation Specific (ETS) (AID 2282941); conditions: HepG2 ETS cis-reporter transcription, actives raise or lower the signal
In short: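 Endogenous transcription factor activity read as reporter mRNA via RT-PCR and capillary electrophoresis, with gain or loss fitted bidirectionally against DMSO. Human HepG2 liver cells, transiently transfected CIS reporter constructs, 24 h exposure.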

[6] = target: Hepatocyte nuclear factor 3-beta (Homo sapiens) (UniProt Q9Y261); test: ATG_FoxA2_CIS: Attagene CIS-FACTORIAL HepG2 Assay for human Forkhead box A2 (FOXA2) (AID 2282942); conditions: HepG2 cis-reporter transcription factor activity, 24 h; actives raise or lower the signal
In short: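 Multiplexed cis-element reporter assay in transiently transfected HepG2. Twenty-four hours post-dosing, RNA was reverse-transcribed, amplified, FAM-labelled, HpaI-digested and separated by CE. Activity gain or loss relative to DMSO.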

[7] = ATG_GATA_CIS: Attagene CIS-FACTORIAL HepG2 Assay for human GATA Binding Protein (AID 2282944); conditions: HepG2 GATA cis-element reporter, Attagene multiplex mRNA; actives raise or lower the signal
In short: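 DMSO serves as negative control and baseline for bidirectional fitting of reporter mRNA changes. HepG2 cells bearing transiently transfected cis-promoter reporters were exposed 24 h; transcripts detected via RT-PCR and capillary electrophoresis.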

[8] = ATG_GLI_CIS: Attagene CIS-FACTORIAL HepG2 Assay for human Zinc Finger Protein GLI1 (AID 2282945); conditions: HepG2, Attagene cis-factorial reporter mRNA, GLI element; actives raise or lower the signal
In short: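 Transiently transfected HepG2 cells report endogenous transcription factor activity via cis-element-driven reporter units. After 24 h compound exposure, reporter mRNA was measured by RT-PCR with capillary electrophoresis; bidirectional fitting against DMSO baseline.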

[9] = target: Bile acid receptor (Homo sapiens) (UniProt Q96RI1); test: ATG_IR1_CIS: Attagene CIS-FACTORIAL HepG2 Assay for human Nuclear Receptor Subfamily 1 Group H Member 4 (NR1H4), IR1 submotif (AID 2282946); conditions: IR1 reporter transcription, actives raise or lower the signal
In short: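 Fluorescence of capillary-separated, HpaI-digested RT-PCR reporter products gave IR1-element mRNA induction in HepG2 cells 24 h after dosing. Endogenous transcription factors drove the cis-regulated reporters; activity was fitted bidirectionally against DMSO.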

[10] = ATG_GRE_CIS: Attagene CIS-FACTORIAL HepG2 Assay for human Glucocorticoid Response Elements (GRE) (AID 2282947); conditions: HepG2 GRE cis-reporter, Attagene multiplex mRNA; actives raise or lower the signal
In short: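 Read-out: fluorescent reporter-transcript fragments separated by capillary electrophoresis after RT-PCR. Transiently transfected HepG2 cells carrying cis-element-driven reporter units were dosed for 24 h; gain or loss of signal fitted against DMSO control.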

[11] = ATG_ISRE_CIS: Attagene CIS-FACTORIAL HepG2 Assay for human Interferon Regulatory Factor 1 (IRF1) binding to an Interferon-Stimulated Response Element (ISRE) (AID 2282948); conditions: HepG2 ISRE cis-reporter (Attagene), mRNA transcription readout; actives raise or lower the signal
In short: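 Endogenous transcription factor activity read as reporter transcript abundance via RT-PCR and capillary electrophoresis. HepG2 cells transiently transfected, 24 h chemical exposure. Gain or loss fitted against DMSO baseline.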

[12] = ATG_M_32_CIS: Attagene CIS-FACTORIAL HepG2 Assay for M32 Transcription Factor (Internal Marker) (AID 2282949); conditions: HepG2 Attagene cis-factorial M32 reporter, mRNA; actives raise or lower the signal;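 also: background control marker of the multiplexed CIS panel rather than a real target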
In short: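 Using DMSO as baseline, bidirectional curve fits were applied to reporter mRNA signals. These came from transiently transfected HepG2 cells exposed for 24 h, with RNA analysed by RT-PCR, FAM primer extension, HpaI digestion and CE.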

[13] = ATG_M_06_CIS: Attagene CIS-FACTORIAL HepG2 Assay for M06 Transcription Factor (Internal Marker) (AID 2282950); conditions: HepG2 Attagene CIS-FACTORIAL M06 internal marker reporter; actives raise or lower the signal
In short: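 Fluorescence-labelled RT-PCR products from cis-promoter reporter units, cut with HpaI and resolved by capillary electrophoresis, give the signal. Cells are human HepG2, dosed for 24 h. Serves as background control, fitted relative to DMSO.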

[14] = target: Hypoxia-inducible factor 1-alpha (Homo sapiens) (UniProt Q16665); test: ATG_HIF1a_CIS: Attagene CIS-FACTORIAL HepG2 Assay for human Hypoxia Inducible Factor 1 (HIF1A) (AID 2282951); conditions: HepG2 Attagene cis-factorial HIF1a reporter transcription; actives raise or lower the signal
In short: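 Cis-element reporter constructs were transiently transfected into HepG2 cells, which were treated for 24 h; reporter RNA was reverse-transcribed, amplified, labelled and resolved by capillary electrophoresis.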

[15] = target: Hepatocyte nuclear factor 6 (Homo sapiens) (UniProt Q9UBC0); test: ATG_HNF6_CIS: Attagene CIS-FACTORIAL HepG2 Assay for human Hepatocyte Nuclear Factor 6 (HNF6) (AID 2282952); conditions: HepG2 Attagene cis-factorial HNF6 reporter transcription; actives raise or lower the signal
In short: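 Readout: fluorescent reporter-transcript fragments resolved by capillary electrophoresis after RT-PCR, reflecting endogenous factor activity in transfected HepG2. Exposure 24 h. Gain or loss of signal fitted bidirectionally against DMSO.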

[16] = target: Heat shock factor protein 1 (Homo sapiens) (UniProt Q00613); test: ATG_HSE_CIS: Attagene CIS-FACTORIAL HepG2 Assay for human Heat Shock Transcription Factor 1 (HSE) (AID 2282953); conditions: HepG2 HSE cis-reporter, Attagene RNA transcription; actives raise or lower the signal
In short: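 After a 24 h incubation with test chemical, transfected HepG2 cells were harvested for RNA; reporter transcripts were measured by RT-PCR and capillary electrophoresis. Values reflect gain or loss of signal relative to DMSO.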

[17] = ATG_MRE_CIS: Attagene CIS-FACTORIAL HepG2 Assay for human Metal Responsive Element (MRE) (AID 2282954); conditions: HepG2 MRE cis-reporter transcription, Attagene multiplex; actives raise or lower the signal
In short: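 RT-PCR/capillary electrophoresis readout of reporter mRNA, 24 h post-dosing, in HepG2 cells transfected with multiplexed cis-regulated reporter constructs. Gain or loss of signal fitted bidirectionally against DMSO baseline.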

[18] = ATG_PBREM_CIS: Attagene CIS-FACTORIAL HepG2 Assay for human Phenobarbital-responsive Enhancer Module (PBREM) (AID 2282955); conditions: HepG2 PBREM cis-reporter, Attagene multiplexed transcription; actives raise or lower the signal
In short: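 Multiplexed cis-reporter readout in human hepatoma HepG2 cells; PBREM-regulated transcript quantified after 24 h exposure by fluorescent RT-PCR fragment analysis. Signal changes up or down fitted relative to DMSO.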

[19] = ATG_FoxO_CIS: Attagene CIS-FACTORIAL HepG2 Assay for human Forkhead box O (FoxO) (AID 2282943); conditions: HepG2 Attagene cis-reporter, FoxO element, mRNA; actives raise or lower the signal
In short: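 HepG2 cells transiently transfected with cis-element-driven reporter units report endogenous FoxO activity. After 24 h chemical exposure, reporter mRNA quantified by RT-PCR, fluorescent labeling, HpaI digestion and capillary electrophoresis; bidirectional fit versus DMSO.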

Sequence of Heat shock factor protein 1 (Homo sapiens) (Q00613 whole entry, looked up): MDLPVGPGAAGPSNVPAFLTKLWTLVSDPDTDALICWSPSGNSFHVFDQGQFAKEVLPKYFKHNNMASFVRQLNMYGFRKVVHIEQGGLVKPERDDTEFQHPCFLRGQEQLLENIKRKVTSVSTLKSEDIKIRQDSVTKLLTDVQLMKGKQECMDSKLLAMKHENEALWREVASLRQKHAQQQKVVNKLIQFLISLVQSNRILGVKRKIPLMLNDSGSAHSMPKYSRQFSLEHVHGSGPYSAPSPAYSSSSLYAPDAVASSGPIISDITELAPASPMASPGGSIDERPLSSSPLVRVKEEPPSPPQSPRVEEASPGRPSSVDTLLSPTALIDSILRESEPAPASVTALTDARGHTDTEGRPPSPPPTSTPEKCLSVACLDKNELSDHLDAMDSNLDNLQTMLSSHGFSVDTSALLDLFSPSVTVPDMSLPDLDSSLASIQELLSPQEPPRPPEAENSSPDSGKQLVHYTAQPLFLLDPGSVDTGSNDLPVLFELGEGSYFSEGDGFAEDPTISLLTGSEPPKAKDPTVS
Sequence of Hepatocyte nuclear factor 3-beta (Homo sapiens) (Q9Y261 whole entry, looked up): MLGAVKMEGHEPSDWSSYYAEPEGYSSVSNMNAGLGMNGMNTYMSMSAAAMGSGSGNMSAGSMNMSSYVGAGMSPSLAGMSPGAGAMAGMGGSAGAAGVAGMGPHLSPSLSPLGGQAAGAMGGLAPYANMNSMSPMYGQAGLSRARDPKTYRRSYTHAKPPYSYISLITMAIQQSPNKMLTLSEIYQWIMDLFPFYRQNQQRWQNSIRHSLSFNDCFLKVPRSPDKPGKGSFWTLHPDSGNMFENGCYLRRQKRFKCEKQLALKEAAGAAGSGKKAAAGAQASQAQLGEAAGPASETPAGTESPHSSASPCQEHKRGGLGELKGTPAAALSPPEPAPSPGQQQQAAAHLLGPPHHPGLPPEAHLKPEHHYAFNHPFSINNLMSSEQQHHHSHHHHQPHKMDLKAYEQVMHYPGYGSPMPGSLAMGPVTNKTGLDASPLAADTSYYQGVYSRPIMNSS
Sequence of Hypoxia-inducible factor 1-alpha (Homo sapiens) (Q16665 whole entry, looked up): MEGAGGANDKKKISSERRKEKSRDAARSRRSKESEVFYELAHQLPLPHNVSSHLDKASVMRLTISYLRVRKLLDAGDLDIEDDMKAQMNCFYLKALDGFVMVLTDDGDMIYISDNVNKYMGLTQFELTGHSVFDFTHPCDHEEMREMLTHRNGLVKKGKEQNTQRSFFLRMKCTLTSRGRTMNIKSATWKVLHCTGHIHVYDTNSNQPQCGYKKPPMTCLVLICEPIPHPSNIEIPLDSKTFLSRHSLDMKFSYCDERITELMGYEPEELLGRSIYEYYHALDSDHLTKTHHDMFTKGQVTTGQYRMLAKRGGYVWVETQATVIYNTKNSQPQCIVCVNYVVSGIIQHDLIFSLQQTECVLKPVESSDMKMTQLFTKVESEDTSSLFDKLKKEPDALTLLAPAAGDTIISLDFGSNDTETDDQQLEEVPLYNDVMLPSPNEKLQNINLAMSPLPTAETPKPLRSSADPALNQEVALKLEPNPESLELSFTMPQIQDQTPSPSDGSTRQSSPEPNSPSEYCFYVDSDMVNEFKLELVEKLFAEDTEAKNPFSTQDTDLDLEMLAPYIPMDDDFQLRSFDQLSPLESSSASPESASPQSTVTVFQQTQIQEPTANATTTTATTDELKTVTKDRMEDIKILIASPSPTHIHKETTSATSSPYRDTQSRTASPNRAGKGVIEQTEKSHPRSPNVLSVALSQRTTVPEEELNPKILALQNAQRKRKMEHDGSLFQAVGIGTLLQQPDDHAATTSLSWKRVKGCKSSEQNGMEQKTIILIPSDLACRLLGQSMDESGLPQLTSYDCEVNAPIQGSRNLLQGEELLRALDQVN
Sequence of Bile acid receptor (Homo sapiens) (Q96RI1 whole entry, looked up): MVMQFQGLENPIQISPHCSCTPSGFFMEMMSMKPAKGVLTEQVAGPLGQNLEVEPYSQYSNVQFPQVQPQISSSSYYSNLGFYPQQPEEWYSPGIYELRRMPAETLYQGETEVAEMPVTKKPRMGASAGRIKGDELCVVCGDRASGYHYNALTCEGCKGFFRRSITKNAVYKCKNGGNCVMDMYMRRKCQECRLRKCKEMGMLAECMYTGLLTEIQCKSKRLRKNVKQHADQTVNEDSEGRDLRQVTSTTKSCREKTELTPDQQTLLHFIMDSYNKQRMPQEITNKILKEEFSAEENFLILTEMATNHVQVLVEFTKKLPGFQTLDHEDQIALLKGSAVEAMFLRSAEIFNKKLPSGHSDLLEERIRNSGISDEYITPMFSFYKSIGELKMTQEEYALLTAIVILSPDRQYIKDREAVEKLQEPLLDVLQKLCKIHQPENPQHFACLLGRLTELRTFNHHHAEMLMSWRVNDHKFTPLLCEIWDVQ
Sequence of Hepatocyte nuclear factor 6 (Homo sapiens) (Q9UBC0 whole entry, looked up, the tested form may be a part): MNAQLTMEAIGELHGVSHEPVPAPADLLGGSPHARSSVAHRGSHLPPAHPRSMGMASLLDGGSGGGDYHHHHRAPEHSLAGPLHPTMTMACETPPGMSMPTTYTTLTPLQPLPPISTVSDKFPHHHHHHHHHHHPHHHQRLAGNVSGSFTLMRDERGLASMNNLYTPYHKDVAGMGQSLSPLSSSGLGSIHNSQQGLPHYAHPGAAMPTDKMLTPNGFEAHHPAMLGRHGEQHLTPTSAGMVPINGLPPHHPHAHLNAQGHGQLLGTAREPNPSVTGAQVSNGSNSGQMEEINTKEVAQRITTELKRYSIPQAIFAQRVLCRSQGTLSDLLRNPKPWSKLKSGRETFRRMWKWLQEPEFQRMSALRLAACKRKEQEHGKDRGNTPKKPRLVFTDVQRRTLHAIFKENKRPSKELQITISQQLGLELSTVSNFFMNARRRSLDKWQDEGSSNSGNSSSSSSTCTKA

SMILES	outcome [1]	outcome [2]	outcome [3]	outcome [4]	outcome [5]	outcome [6]	outcome [7]	outcome [8]	outcome [9]	outcome [10]	outcome [11]	outcome [12]	outcome [13]	outcome [14]	outcome [15]	outcome [16]	outcome [17]	outcome [18]	outcome [19]	AC50 [18]
c1ccc2cc(Nc3ccc(Nc4ccc5ccccc5c4)cc3)ccc2c1	inactive	inactive	inactive	inactive	inactive	inactive	inactive	inactive	inactive	inactive	inactive	inactive	inactive	inactive	inactive	inactive	inactive	inactive		
CCCCCCCCCCCCCC(=O)OCC(O)CO (stereo not given)	inactive	inactive	inactive	inactive	inactive	inactive	inactive	inactive	inactive	inactive	inactive	inactive	inactive	inactive		inactive	inactive			
COc1cccc(OC)c1O	inactive	inactive	inactive	inactive	inactive	inactive	inactive	inactive	inactive	inactive	inactive	inactive	inactive	inactive		inactive	inactive	inactive		
CCCCCCC(C)(C)S	inactive	inactive	inactive	inactive	inactive	inactive	inactive		inactive	inactive	inactive	inactive	inactive	inactive	inactive	inactive	inactive	inactive	inactive	
COc1cc(CCC(C)=O)ccc1O	inactive	inactive	inactive	inactive	inactive	inactive	inactive	inactive	inactive	inactive	inactive	inactive	inactive	inactive	inactive	inactive	inactive	inactive		
CCCN(CCC)S(=O)(=O)c1ccc(C(=O)O)cc1	inactive	inactive	inactive	inactive	inactive	inactive	inactive	inactive	inactive	inactive	inactive	inactive	inactive		inactive	inactive	inactive			
O=C1OC[C@H](Cc2cccc(O)c2)[C@H]1Cc1cccc(O)c1	inactive	inactive	inactive	inactive	inactive	inactive	inactive			inactive	inactive	inactive	inactive	inactive	inactive	inactive	inactive		inactive	33.5 µM (active)

Source: PubChem BioAssay (EPA / NIEHS)
